Laboratory results: PubChem BioAssay AID686978 (National Center for Advancing Translational Sciences (NCATS), 2013)
Where “and” joins values, the source holds several entries; their conditions need not be identical. Identical values can stand only once. Out of some 420,000 compounds screened, about 64,000 (15%) were called active. Roughly 27% stayed inconclusive and do not appear here. A selection follows. Values without a mark were called inactive. Calls follow the shape of the dose curve; as a rule, active = well fitted inhibition curve with a large enough effect; inconclusive = small, poorly fitted or top-dose-only effect; inactive = flat fitted curve, though single readings scatter.

Assay: qHTS for Inhibitors of human tyrosyl-DNA phosphodiesterase 1 (TDP1): qHTS in cells in absence of CPT; also: nearly all actives have a fitted effect of over 55% in size
Conditions: DT40 Tdp1-/- hTDP1 cells, no CPT, ATP luminescence, 48 h; activity change, negative = growth inhibition: at 46.2 µM (top of the series)
Outline: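 Chicken DT40 Tdp1-/- cells stably complemented with human TDP1 were seeded at 400 cells/well with DMSO in place of 20 nM camptothecin. After compound pinning, cells grew at least 48 hr at 37 °C; viability read by CellTiter-Glo luminescence.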
% is scaled to controls: 0 for no effect and ±100 for the full control effect; potency is read from the fitted curve at half-maximal effect.

Row | Compound | activity change, negative = growth inhibition [%] | Potency
1 | COc1ccc(C(CNC(=O)CSc2ccccc2)N2CCOCC2)cc1 (stereo not drawn) | -26.7 | 
2 | O=C(NCc1ccccn1)c1cc(-c2ccccc2Cl)on1 | -4.58 | 
3 | CC(C)Oc1ccc(C(CC(=O)N2CCOCC2)C(C)C)cc1 (stereo not drawn) | 13.9 | 
4 | Cc1cc(=O)[nH]c(SCC(=O)N2c3ccccc3CC2C)n1 (stereo not drawn) | -13.5 | 
5 | OCC(O)C1OCOC(C(O)CO)C1O (stereo not drawn) |  | inactive
6 | Cc1ccc(NC(=O)OCc2cncs2)cc1 | -3.53 | 
7 | CC(=O)Cc1nsc(NC(=O)c2ccc(Cl)cc2Cl)n1 | -8 | 
8 | O=C(NCCc1c[nH]c2ccccc12)C(=O)NCC1CCCO1 (stereo not drawn) | -19.7 | 
9 | CSc1nnc(C2CCCN(CC(=O)Nc3ccccc3N3CCOCC3)C2)n1C(C)C (stereo not drawn) | -22 | 
10 | COCCN(CCOC)c1nc(N)c2c(N)nc3c(c2c1C#N)CC(=O)N3Cc1ccc(Cl)cc1 | -26.2 | 
11 | O=C(COC(=O)c1cc2c(s1)CCCC2)NCc1ccccc1Cl | -5.8 | 
12 | CCCC(=O)C1=C(N(C)c2ccccc2)CC(C)(C)C(C(=O)OC)C1=O (stereo not drawn) | 1.17 | 
13 | CCOC(=O)Cn1c(SC)nc2sc3c(c2c1=O)CC(C)(C)OC3 |  | 14.6 µM (active)
14 | Nc1nonc1-c1nc2ccccc2n1CCC(=O)O | -11.1 | 
15 | Cc1cc2nn(-c3ccc(Cl)cc3)nc2cc1NC(=O)C(C)C | -7.99 | 
16 | Cc1cc(C)c2c(=O)n3c(nc2c1)C(CC(C)C)NC(=O)c1cc2ccccc2cc1-3 (stereo not drawn) |  | 4.61 µM (active)
17 | CCCCc1nccn1CCn1ccnc1CCCC | -3.8 | 
18 | COc1ccnc2c1c(=O)n(Cc1cccc(F)c1)c(=O)n2C | -26.1 | 
19 | O=C(O)c1cccc(NC(=O)c2cc(-c3cccc(Cl)c3)nc3ccccc23)c1 | 7.86 | 
20 | CCOC(=O)c1c(N)sc2c1CCCC2=O | -23.7 | 
21 | CC(C)(C)OC(=O)NNc1c2ccccc2nc2ccccc12 |  | 13 µM (active)

Row | Compound | activity change, negative = growth inhibition [%] | Potency
22 | O=C1CC[C@H](O)CCN1[C@H](CSc1ccc(Br)cc1)Cc1ccccc1 |  | 15.8 µM (active) and 16.4 µM (active)
23 | CC(=O)Nc1cc2ccc(OC(C)=O)cc2oc1=O | -20 | 
24 | COc1ccc(CNC(=O)c2cc(=O)c3c(C)cc(C)cc3o2)cc1 | -23.3 | 
25 | O=C(c1cc(C(=O)N2CCN(c3ccc(F)cc3)CC2)cc([N+](=O)[O-])c1)N1CCN(c2ccc(F)cc2)CC1 |  | 4.61 µM (active)
26 | COc1ccc(C(=O)NCC(c2ccco2)N2CCc3ccccc32)cc1OC (stereo not drawn) |  | 16.4 µM (active)
27 | CCS(=O)(=O)c1ccc(-c2cccc(NC(=O)c3ccc(Br)o3)c2)nn1 |  | inactive
28 | COC(=O)CC(CC(=O)OC)n1cccc1 | -0.736 | 
29 | CCc1cc(=O)oc2c(C)c(OCC(=O)N3CC[C@@]4(O)CCCC[C@H]4C3)ccc12 | -24.2 | 
30 | Cc1ccc(S(=O)(=O)NCCC(=O)NCc2ccc(Cl)cc2)cc1C | -9.55 | 
31 | COc1ccc(OC)c(S(=O)(=O)N2CCCC(C(=O)NCCc3ccccc3)C2)c1 (stereo not drawn) | -23.5 | 
32 | CCO[C@H]1OC(C(=O)N2CCCCCCC2)=C[C@@H](c2ccc(C(F)(F)F)cc2)[C@@H]1CCCO |  | 20.6 µM (active)
33 | CC1(C)C(C=C(Cl)Cl)C1C(=O)NC(O)C(=O)c1ccccc1 (stereo not drawn) | -29.8 | 
34 | COc1cccc(CN(C)CC2CCCN(CCc3ccc(Cl)cc3)C2)c1OC (stereo not drawn) |  | 20.6 µM (active)
35 | CC1COc2ccccc2N1C(=O)c1ccc(F)cc1 (stereo not drawn) | 4.13 | 
36 | CCCOP(=O)(c1ccc(N(C)C)cc1)C(O)c1cc(OC)c(OC)c(OC)c1 (stereo not drawn) | -28.2 | 
37 | Nc1nc2cc(Cl)ccc2n1N | -9.62 | 
38 | C[N+]1(CCNC(=O)/C=N/O)CCCCC1 | -2.55 | 
39 | COC(=O)COc1ccc(S(=O)(=O)Nc2ccc(NC(C)=O)cc2)cc1 | -4.63 | 
40 | CC(=O)NCC(=O)N(C)C(C(=O)Nc1ccc2c(c1)OCCO2)c1ccccc1 (stereo not drawn) | -10.1 | 
41 | O=C(N/N=C/c1c(Cl)[nH]c2ccccc12)c1sc2ccccc2c1Cl |  | 13 µM (active)
42 | COc1cccc(CNC(=O)CCC2CCCN(C(=O)c3ccc(F)c(Cl)c3)C2)c1 (stereo not drawn) |  | 18.4 µM (active)

Row | Compound | activity change, negative = growth inhibition [%] | Potency
43 | O=C(CC(=O)N/N=C\c1ccc(F)cc1)NCCc1ccccc1 |  | inactive
44 | COc1ccc(Oc2coc3cc(OC(=O)c4cncc(Br)c4)ccc3c2=O)cc1 | -27.9 | 
45 | CCS(=O)(=O)NCCc1ccc(OC)c(OC)c1 | -19.1 | 
46 | COc1ccccc1N1CCN(C(=O)c2ccc(S(=O)(=O)N3CCCCC3)cc2)CC1 |  | 25.9 µM (active)
47 | O=C(O)/C=C/c1ccc(OCCCF)cc1 | 7.32 | 
48 | OC1CSc2nc3ccccc3n2C1 (stereo not drawn) | 4.08 | 
49 | CCOC(=O)c1cc2c(n(-c3ccc(C)cc3)c1=O)CCCC2=O | -13.6 | 
50 | CCOC(=O)CCP(=O)(O)C(O)(c1ccccc1)c1ccccc1 | -9.03 | 
51 | COc1ccc(S(=O)(=O)n2cnc3ccccc32)c(C)c1 |  | 10.3 µM (active)
52 | Cc1ccc2[nH]c(=O)c(COC(=O)c3ccccn3)cc2c1 | -0.351 | 
53 | CN1C2CCC1CC(NC(=O)c1ccc([N+](=O)[O-])cc1)C2 (stereo not drawn) | -21.8 | 
54 | CC(C)=CC1C(C(=O)O)C1(C)C (stereo not drawn) | -20.2 | 
55 | Cc1ccc(S(=O)(=O)N2CCC(C(=O)NCC3CCCO3)CC2)cc1 (stereo not drawn) | 0.855 | 
56 | CCCC(=O)C1CCN(Cc2ccccc2)CC1 | -5.82 | 
57 | CCCCCCC(=O)Nc1nc(C)c(-c2csc(Nc3cccc(OC)c3)n2)s1 |  | 16.4 µM (active)
58 | CCN(CC)CCCNC(=O)Cn1cnc2sc(C)c(S(=O)(=O)N3CCN(c4ncccn4)CC3)c2c1=O | -1.58 | 
59 | Cc1ccc2nc(COc3ccc(NC(=O)COc4ccccc4F)cc3)cc(=O)n2c1 | 2.2 | 
60 | CCOc1cc2c(Cl)ncnc2c(OCC)c1OCC | -0.504 | 
61 | CN(C)/N=C/c1cc(Cl)cc([N+](=O)[O-])c1O | -9.36 | 
62 | CC[C@]1(O)C[C@@H]2CN(CCc3c([nH]c4ccccc34)[C@@](C(=O)OC)(c3cc4c(cc3OC)N(C)[C@H]3[C@@](O)(C(=O)OC)[C@H](OC(C)=O)[C@]5(CC)C=CCN6CC[C@]43[C@@H]65)C2)C1 |  | 51.7 nM (active) and 59.6 nM (active) and 82 nM (active)
63 | C[C@@H]1CN([C@H](C)CO)C(=O)c2cc(NC(=O)NC3CCCCC3)ccc2O[C@H]1CN(C)S(C)(=O)=O | 1.34 | 
